In the supplement of paper PMC11732987, “Enantioselective OTUD7B fragment discovery through chemoproteomics screening and high-throughput optimisation” (Communications Chemistry, 2025):

Legend:
Test in all cases: log2 ratio of Biotin-Ahx-Ub-VS probe labelling (fragment/DMSO); higher = less target engagement (more negative = stronger competition), active = hit call of the paper (q ≤ 0.05, log2 ratio ≤ -1)
Conditions in all cases: compound concentration: 200 uM; treatment time: 3 h
USP34 = USP34 (UniProt Q70CQ2)
How it was run: (§1)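 HEK293T lysate in Tris/CHAPS/IGEPAL buffer with protease inhibitors (495 µg per sample) was given fragment at 200 µM or vehicle for 3 h, in triplicate. It then received Biotin-Ahx-Ub-VS at 0.5 µM final for 1 h. Labelled DUBs were NeutrAvidin-enriched, digested with LysC and trypsin, and run by diaPASEF LC-MS/MS. Values are average log2 fragment/vehicle ratios by unpaired t-test on global-median-normalised Spectronaut quantities of proteins with ≥2 unique peptides.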

USP36 = biological target: T1, USP36 (UniProt Q9P275)
T1 sequence (whole entry): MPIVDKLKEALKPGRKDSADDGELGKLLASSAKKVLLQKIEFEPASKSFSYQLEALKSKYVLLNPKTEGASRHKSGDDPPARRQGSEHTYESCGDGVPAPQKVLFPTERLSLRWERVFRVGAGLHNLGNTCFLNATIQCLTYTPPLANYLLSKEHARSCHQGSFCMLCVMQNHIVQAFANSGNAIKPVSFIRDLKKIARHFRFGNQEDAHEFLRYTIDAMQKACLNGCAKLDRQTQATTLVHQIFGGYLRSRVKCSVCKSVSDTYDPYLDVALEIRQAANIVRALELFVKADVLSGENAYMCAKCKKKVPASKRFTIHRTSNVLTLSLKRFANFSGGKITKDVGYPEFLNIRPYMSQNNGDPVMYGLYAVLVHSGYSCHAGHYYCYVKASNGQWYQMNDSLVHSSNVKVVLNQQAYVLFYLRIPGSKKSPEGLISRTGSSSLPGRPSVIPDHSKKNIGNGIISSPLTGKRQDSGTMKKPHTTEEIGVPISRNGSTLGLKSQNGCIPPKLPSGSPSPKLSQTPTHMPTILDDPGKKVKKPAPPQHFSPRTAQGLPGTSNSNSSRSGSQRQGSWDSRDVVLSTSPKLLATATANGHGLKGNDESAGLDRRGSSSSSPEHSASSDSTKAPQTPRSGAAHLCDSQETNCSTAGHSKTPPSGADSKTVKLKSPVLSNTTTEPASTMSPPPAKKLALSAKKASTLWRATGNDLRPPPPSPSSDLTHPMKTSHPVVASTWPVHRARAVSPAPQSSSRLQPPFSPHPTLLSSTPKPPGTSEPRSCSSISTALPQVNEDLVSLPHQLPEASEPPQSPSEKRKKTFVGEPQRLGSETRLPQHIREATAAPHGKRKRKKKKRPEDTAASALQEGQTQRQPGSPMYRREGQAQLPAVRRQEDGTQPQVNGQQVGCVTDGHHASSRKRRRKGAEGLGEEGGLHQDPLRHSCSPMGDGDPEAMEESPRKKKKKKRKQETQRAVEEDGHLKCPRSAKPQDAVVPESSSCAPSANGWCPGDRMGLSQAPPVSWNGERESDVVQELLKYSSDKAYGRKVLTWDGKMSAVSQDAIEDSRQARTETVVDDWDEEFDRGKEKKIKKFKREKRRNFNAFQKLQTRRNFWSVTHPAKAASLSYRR
How it was run: as §1

USP38 = biological target: T2, USP38 (UniProt Q8NB14)
T2 sequence (whole entry): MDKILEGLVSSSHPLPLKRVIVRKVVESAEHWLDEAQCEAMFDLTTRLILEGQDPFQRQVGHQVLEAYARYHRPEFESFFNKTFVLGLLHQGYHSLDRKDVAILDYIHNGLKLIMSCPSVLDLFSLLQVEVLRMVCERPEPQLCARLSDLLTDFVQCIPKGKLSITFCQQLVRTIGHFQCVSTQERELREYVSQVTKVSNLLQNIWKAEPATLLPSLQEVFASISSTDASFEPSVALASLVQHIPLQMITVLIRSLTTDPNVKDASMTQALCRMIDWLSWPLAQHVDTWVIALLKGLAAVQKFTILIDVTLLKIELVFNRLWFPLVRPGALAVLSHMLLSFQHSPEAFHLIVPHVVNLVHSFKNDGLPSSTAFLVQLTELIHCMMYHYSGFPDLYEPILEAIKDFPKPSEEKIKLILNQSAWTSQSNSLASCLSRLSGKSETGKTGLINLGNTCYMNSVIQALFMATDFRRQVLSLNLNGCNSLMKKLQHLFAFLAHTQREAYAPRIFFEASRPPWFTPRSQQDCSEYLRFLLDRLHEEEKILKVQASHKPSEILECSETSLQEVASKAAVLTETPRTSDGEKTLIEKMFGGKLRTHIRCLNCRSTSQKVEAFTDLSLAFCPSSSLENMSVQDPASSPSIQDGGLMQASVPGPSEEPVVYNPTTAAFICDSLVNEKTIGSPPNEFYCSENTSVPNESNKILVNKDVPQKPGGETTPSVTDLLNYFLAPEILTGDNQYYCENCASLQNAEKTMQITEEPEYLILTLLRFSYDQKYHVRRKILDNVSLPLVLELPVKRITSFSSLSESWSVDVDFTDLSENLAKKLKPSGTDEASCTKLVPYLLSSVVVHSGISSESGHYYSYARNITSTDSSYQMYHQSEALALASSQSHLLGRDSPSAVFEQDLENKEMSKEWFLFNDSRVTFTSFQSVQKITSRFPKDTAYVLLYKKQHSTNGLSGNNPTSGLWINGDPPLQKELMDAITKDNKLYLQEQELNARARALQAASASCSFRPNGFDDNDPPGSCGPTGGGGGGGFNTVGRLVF
How it was run: as §1

USP39 = biological target: T3, USP39 (UniProt Q53GS9)
T3 sequence (whole entry): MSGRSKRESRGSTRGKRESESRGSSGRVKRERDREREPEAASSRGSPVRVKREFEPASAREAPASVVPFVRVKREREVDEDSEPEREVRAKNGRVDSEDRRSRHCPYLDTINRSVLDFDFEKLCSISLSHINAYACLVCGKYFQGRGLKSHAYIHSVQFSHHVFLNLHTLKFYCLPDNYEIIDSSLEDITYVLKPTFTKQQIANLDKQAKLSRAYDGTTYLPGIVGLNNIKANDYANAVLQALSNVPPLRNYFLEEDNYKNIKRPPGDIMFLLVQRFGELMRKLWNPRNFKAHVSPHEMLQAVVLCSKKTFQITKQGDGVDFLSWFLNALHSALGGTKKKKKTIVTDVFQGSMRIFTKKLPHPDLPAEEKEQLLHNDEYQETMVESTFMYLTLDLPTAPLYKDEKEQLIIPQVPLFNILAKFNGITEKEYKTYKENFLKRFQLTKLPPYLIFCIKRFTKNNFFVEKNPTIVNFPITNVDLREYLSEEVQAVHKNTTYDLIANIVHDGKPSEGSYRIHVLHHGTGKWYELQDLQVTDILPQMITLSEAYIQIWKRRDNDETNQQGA
How it was run: as §1

USP4 = biological target: T4, USP4 (UniProt Q13107)
T4 sequence (whole entry): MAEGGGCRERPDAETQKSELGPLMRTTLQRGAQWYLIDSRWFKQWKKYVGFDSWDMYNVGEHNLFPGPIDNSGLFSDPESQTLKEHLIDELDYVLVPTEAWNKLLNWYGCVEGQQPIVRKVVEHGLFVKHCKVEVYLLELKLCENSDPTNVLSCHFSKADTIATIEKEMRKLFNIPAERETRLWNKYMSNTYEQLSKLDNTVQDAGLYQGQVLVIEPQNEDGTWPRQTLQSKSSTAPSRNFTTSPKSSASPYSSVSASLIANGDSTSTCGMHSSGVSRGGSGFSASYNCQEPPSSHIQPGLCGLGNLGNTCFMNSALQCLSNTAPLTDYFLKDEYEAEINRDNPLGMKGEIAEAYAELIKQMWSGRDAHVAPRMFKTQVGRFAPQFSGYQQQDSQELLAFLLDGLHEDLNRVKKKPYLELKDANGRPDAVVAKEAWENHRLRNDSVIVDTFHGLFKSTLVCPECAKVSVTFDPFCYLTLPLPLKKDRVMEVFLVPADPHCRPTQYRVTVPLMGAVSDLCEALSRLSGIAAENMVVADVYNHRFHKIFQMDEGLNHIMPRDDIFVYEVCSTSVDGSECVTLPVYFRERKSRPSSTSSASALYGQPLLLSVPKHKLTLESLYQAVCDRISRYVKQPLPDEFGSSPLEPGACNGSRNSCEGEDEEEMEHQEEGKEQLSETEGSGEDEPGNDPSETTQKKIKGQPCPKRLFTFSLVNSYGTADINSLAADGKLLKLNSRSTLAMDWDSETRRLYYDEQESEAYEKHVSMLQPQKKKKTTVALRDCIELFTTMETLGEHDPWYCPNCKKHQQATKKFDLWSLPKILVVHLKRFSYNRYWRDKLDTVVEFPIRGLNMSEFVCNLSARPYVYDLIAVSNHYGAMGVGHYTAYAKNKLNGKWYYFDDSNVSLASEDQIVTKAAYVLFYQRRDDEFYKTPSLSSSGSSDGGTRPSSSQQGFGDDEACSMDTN
How it was run: as §1

Measured: log2 ratio of Biotin-Ahx-Ub-VS probe labelling

USP34, sequence (Q70CQ2 whole entry, the tested form may be a part): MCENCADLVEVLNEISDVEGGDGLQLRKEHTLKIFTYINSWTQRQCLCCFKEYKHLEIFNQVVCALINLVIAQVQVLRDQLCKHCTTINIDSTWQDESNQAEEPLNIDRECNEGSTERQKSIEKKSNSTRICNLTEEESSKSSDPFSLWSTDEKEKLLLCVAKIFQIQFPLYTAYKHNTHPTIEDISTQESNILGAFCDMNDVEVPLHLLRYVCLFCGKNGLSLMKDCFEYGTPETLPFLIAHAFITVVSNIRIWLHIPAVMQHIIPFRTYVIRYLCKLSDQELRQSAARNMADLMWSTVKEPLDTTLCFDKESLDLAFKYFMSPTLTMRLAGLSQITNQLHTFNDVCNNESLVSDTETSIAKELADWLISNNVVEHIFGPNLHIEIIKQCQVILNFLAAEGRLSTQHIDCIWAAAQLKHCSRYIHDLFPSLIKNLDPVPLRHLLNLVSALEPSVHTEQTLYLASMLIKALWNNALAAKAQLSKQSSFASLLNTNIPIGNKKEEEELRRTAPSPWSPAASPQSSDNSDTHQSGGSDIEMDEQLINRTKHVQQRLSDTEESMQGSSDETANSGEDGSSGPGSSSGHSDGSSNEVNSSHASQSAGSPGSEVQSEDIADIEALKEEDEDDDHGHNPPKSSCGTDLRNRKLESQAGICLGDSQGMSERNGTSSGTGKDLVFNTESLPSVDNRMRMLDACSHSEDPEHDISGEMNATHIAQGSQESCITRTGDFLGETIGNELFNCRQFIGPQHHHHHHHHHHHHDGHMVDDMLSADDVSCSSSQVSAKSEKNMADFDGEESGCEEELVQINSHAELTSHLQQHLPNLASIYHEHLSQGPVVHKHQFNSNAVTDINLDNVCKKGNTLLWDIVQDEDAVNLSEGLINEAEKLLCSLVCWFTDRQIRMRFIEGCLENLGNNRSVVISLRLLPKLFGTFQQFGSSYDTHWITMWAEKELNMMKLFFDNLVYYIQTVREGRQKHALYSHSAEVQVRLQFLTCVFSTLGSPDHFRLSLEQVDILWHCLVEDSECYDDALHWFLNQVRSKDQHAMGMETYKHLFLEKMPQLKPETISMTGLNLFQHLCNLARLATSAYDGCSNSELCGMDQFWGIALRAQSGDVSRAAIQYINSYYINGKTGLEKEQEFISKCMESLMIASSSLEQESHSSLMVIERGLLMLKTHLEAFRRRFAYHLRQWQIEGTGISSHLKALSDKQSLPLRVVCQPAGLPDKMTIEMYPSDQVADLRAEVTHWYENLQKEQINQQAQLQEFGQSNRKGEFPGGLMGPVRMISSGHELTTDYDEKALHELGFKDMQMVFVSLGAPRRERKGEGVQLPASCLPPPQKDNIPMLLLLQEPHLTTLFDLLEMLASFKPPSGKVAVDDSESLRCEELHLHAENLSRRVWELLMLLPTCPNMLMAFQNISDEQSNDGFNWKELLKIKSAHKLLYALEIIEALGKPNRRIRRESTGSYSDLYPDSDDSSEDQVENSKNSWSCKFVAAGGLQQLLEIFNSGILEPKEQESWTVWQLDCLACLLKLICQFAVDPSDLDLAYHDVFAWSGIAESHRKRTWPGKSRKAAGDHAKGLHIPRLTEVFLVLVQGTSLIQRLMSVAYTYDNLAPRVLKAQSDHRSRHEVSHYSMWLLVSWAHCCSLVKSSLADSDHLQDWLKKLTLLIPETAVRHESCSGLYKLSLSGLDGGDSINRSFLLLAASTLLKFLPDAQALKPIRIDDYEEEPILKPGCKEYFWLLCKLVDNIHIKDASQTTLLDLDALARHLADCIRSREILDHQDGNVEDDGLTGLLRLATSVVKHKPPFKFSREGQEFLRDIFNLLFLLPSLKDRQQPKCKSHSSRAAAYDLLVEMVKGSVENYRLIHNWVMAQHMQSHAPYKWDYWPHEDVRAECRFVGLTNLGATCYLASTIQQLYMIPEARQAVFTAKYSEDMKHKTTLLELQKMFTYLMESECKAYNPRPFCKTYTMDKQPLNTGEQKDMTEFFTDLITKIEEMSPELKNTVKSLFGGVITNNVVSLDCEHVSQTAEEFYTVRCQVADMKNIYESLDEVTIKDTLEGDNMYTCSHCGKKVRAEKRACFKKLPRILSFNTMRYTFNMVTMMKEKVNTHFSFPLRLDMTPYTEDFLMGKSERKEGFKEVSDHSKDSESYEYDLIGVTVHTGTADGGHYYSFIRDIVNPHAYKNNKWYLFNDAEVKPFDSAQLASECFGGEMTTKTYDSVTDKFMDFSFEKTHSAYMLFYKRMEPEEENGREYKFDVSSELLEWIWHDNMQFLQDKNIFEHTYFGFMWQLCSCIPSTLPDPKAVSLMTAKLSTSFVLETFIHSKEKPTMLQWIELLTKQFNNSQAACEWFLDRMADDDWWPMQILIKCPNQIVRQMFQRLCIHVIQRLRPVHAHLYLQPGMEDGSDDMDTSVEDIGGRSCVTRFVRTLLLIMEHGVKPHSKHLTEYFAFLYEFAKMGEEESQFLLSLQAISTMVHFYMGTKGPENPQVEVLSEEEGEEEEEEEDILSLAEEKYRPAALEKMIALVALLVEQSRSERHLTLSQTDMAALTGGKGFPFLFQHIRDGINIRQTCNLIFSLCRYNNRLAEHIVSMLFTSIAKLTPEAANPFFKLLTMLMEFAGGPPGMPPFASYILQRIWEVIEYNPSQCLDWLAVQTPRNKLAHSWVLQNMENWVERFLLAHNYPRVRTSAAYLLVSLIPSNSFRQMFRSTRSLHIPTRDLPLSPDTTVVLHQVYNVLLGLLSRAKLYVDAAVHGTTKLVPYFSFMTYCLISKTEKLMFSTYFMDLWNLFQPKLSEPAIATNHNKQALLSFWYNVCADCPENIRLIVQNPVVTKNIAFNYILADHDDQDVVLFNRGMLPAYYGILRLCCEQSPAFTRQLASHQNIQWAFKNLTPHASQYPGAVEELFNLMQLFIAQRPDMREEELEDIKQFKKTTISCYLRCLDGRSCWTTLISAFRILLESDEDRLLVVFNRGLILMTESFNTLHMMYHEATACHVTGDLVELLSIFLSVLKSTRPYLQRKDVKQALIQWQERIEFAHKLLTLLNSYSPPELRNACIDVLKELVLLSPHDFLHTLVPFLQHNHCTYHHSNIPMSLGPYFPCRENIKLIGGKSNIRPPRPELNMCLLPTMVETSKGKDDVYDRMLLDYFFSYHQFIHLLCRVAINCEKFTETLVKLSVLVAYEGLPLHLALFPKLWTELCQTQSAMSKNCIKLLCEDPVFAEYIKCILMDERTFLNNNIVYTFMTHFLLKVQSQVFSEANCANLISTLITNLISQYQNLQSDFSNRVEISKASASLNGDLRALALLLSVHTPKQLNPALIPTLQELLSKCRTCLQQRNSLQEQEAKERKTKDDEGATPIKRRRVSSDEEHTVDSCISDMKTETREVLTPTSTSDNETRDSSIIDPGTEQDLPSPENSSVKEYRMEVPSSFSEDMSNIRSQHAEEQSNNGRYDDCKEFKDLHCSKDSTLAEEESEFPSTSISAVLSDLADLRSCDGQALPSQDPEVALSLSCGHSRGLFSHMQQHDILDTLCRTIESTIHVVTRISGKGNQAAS

N#Cc1ccccc1N1CCN(C(=O)CCl)CC1
inactive: USP34 -0.549 | USP36 -0.232 | USP38 -0.312 | USP39 0.399 | USP4 -0.61
